The source of these data is PubChem BioAssay AID2551 (National Center for Advancing Translational Sciences (NCATS), 2010).

The structures appear in SMILES notation. Hit rate of the full screen: of about 310,000 compounds, about 17,000 (5.5%) were called active. About 11% were inconclusive and are not listed. The entries come from a sample that favours actives as a whole. A call without a number means that no potency is given here. A number with no mark means an inactive call. The call rests on the fitted dose curve; in most records, active means well fitted inhibition curve with a large enough effect; inconclusive means small, poorly fitted or top-dose-only effect, or effect the other way; inactive means no such curve, though single readings can be large or run the other way.
Potency means the concentration at half of the fitted maximal effect.

Sequence of Nuclear receptor ROR-gamma (Mus musculus) (P51450 whole entry, looked up, the tested form may be a part): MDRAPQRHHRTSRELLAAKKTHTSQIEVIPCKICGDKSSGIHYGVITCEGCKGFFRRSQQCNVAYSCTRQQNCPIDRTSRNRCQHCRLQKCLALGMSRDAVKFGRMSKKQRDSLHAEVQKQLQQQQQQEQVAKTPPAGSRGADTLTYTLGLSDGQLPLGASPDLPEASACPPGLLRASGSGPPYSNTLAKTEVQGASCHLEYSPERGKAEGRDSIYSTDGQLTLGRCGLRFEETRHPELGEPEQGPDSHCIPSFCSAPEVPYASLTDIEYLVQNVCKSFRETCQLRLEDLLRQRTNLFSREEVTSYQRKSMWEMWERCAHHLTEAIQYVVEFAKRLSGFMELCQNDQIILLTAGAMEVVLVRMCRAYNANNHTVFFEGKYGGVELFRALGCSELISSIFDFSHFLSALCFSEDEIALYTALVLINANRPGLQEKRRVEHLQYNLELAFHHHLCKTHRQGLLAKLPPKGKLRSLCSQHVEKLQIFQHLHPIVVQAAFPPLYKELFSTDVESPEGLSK

The target in the assay is Nuclear receptor ROR-gamma (Mus musculus) (UniProt P51450). Kind of assay: qHTS for inhibitors of ROR gamma transcriptional activity. Further: nearly all actives have a fitted effect of over 60% in size. The note with it: Drosophila S2 Gal4-RORgamma UAS-luciferase reporter, 20 h; series mostly up to 53.6 µM. In short, it runs like this:
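In this cell-based reporter format, copper sulfate (700 uM final) drives Gal4–ROR gamma fusion expression from a metallothionein promoter in Drosophila Schneider cells; compounds preincubated 1 hr, reporter read after 20 hr at ambient temperature.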
For the compound `CCCCn1c(SCC(=O)N2CCOCC2)nc2c1c(=O)n(C)c(=O)n2C`, the Potency result was “inactive”.

As to `CC(=O)N1c2ccc(S(=O)(=O)N3CCC(C(=O)NC4CCCC(C)C4C)CC3)cc2CC1C` (stereo not drawn), the Potency entry is “inactive”.

Take `Cc1ccc(C(=O)N2CCC(n3nccc3NC(=O)Nc3cccc(F)c3)CC2)cn1`: the Potency result was “inactive”.

As to `CC(C)c1nnc(NC(=O)COC(=O)/C=C/c2ccc([N+](=O)[O-])cc2)s1`, the Potency result was “inactive”.

In the case of `CC1CCN(S(=O)(=O)c2ccc3c(ccn3CC(=O)O)c2)CC1`, the Potency entry is “inactive”.

Turning to `CCOC(=O)COn1c(=O)c(-c2ccc(OCC)cc2)[n+]([O-])c2ccccc21`, the Potency entry is “inactive”.

In the case of `COc1ccc(N2CCN(C(=O)[C@@H](NC(=O)c3cc(OC)cc(OC)c3)C(C)C)CC2)cc1`, the Potency entry was “inactive”.

As for `CC(C)[C@H](NC(=O)OCc1ccccc1)C(=O)OCc1ccccc1`, the Potency result is “inactive”.

Turning to `CCOC(=O)c1c(NC(=O)C(C)Sc2c[nH]c3ccccc23)sc2c1CCC2` (stereo not drawn), the Potency result was “inactive”.

On to `Cc1cc(NC(=O)CN2CCCC(C)C2)n(-c2nc3ccccc3s2)n1` (stereo not drawn), for which the Potency was 1.58 µM (active).

For the compound `C=C(C)COc1ccc(-c2nc(N)ncc2-c2ccccc2OC)c(O)c1`, the Potency result is “inactive”.

Take `O=C(NC(=O)c1ccccc1)Nc1ccccc1O`: the Potency is 7.08 µM (active).

For `Cc1ccc(OCC(=O)NC(C)c2ccccc2)c([N+](=O)[O-])n1` (stereo not drawn), the Potency entry was “inactive”.

Consider `COc1ccc(-c2[nH]ncc2CN(C)Cc2c(C)n[nH]c2C)c(OC)c1`, for which the Potency entry was “inactive”.

Turning to `Cc1cccc(N(C(=O)Cn2nnc(-c3ccc(C)o3)n2)C(C(=O)NC2CCCC2)c2ccncc2)c1` (stereo not drawn), the Potency result is “inactive”.

Take `CCOc1ccc(CCNC(=O)Nc2ccccc2)cc1OCC`: the Potency result was “inactive”.

For `CCn1c(SCC(=O)Nc2ccc3c(c2)OCCO3)nnc1C(C)C`, the Potency result was “inactive”.

On to `O=C(O)c1ccccc1-c1ccccc1C(=O)Nc1ccccc1Br`, for which the Potency entry is “inactive”.

In the case of `COc1ccccc1N(CC(=O)NC1CCCC1)C(=O)C1(C)CC(=O)N=C2C=CC(C)=CN21` (stereo not drawn), the Potency entry was “inactive”.

`Cc1ccc2c(c1)N(C(=O)CCC(=O)NCc1cccnc1)CCO2`: the Potency result is “inactive”.

Regarding `COc1ccc(/C=C2\NC(=O)[C@@H]3Cc4ccccc4CN3C2=O)cc1`, the Potency result was “inactive”.

`CCCCN1C(=S)NC[C@@H]1C(C)CC` (stereo partly drawn): the Potency was 3.55 µM (active).

As to `O=c1c2ccccc2nc(N/N=C/c2ccccc2)n1O`, the Potency was 11.2 µM (active).

For `O=C1Nc2ccccc2/C1=C/c1ccnc2ccccc12`, the Potency result is “inactive”.

For the compound `COc1ccc(-n2nnnc2SCC(=O)Nc2ccccc2)cc1`, the Potency entry was “inactive”.

In the case of `Cc1cc(O)c(C2(O)C(=O)Nc3ccccc32)cc1C` (stereo not drawn), the Potency entry is “inactive”.

On to `O=C(Nc1ccc(CN2CCOCC2)cc1)c1cc(Cl)ccc1Cl`, for which the Potency result was “inactive”.

On to `CC1CCC(NS(=O)(=O)c2ccc3c(c2)CC(=O)N3)CC1` (stereo not drawn), for which the Potency entry is “inactive”.

Turning to `Cc1ccc(NC(=S)NC2CCCC2)cc1`, the Potency is 3.55 µM (active).

On to `COC(=O)c1ccc(C(=O)OC)c(NC(=S)N2CCN(c3cc(Cl)ccc3C)CC2)c1`, for which the Potency result is “inactive”.

On to `CC(=O)N1CCN(CC(c2ccccc2)c2ccccc2)CC1`, for which the Potency entry was “inactive”.

As for `O=C(Nc1cc2ccccc2oc1=O)C1CCCCC1`, the Potency result was “inactive”.

For the compound `CCOc1ccc(N2CC(C(=O)NCc3ccccn3)CC2=O)cc1` (stereo not drawn), the Potency result was “inactive”.

As to `CC/C(=N\NC(=O)c1ccccc1Cl)c1ccc(Br)s1`, the Potency is 11.2 µM (active).

As for `O=C(CN1C(=O)COc2ccc(Cl)cc21)N1CCOCC1`, the Potency result was “inactive”.

Take `CSc1ccccc1NC(=O)CN(C)CC(=O)Nc1ccc(Cl)cc1[N+](=O)[O-]`: the Potency is 11.2 µM (active).

For the compound `COc1ccc(C2CC(c3cccs3)=NN2C(=O)CCC(=O)O)cc1OC` (stereo not drawn), the Potency entry is “inactive”.

`CCOC(=O)N/N=C/c1cccnc1`: the Potency result was “inactive”.

Regarding `CCOc1ccc(CC(=O)NC2CCN(Cc3ccccc3)CC2)cc1`, the activity change, negative = inhibition is 11.1% [at 1.91 µM].

Regarding `O=c1[nH]c2ccc(S(=O)(=O)N3CCCC3)cc2[nH]1`, the Potency result is “inactive”.

In the case of `COc1cccc(/C=N/NC(=O)c2[nH]nc3c2CCc2ccccc2-3)c1O`, the Potency is 0.794 µM (active).

For `CCCCc1cc(=O)oc2c(C)c(OCC(=O)N3CCC(C(N)=O)CC3)ccc12`, the Potency entry was “inactive”.

As for `COc1ccc(C(=O)O/N=C(\N)c2ccccn2)cc1[N+](=O)[O-]`, the activity change, negative = inhibition is -42.4% [at 1.91 µM].

Regarding `CCC(=O)c1cn(CCOc2ccccc2OC)c2ccccc12`, the activity change, negative = inhibition is -12.4% [at 1.91 µM].

`CC1(C)CCCC2=C1CC1C(=O)N(c3ccccc3)C(=O)C1C2` (stereo not drawn): the Potency result was “inactive”.

On to `Cc1cc(C)cc(N(CC(=O)NC2CCCC2)C(=O)CCC(=O)Nc2cc(C)on2)c1`, for which the Potency result is “inactive”.

Take `CC1=C/C(=N\OS(=O)(=O)c2ccccc2)C=CC1=O`: the Potency was 1.58 µM (active).

Take `O=C(NC(=S)Nc1cc(C(F)(F)F)ccc1N1CCOCC1)c1ccc(-c2cccc(Cl)c2)o1`: the Potency is 10 µM (active).

Take `CC(C)=CCN1CCN(Cc2cc3ccccc3[nH]2)CC1CCO` (stereo not drawn): the Potency result was “inactive”.

On to `Cc1ccc(CNS(=O)(=O)c2ccc3c(c2)N(C)CCO3)cc1`, for which the Potency result was “inactive”.

Turning to `O=C(c1n[nH]c2c1CCC2)N1CCCC(Nc2cccc(F)c2)C1` (stereo not drawn), the Potency entry is “inactive”.

In the case of `CCN(CCn1cccn1)Cc1cn[nH]c1-c1ccc(OC)cc1F`, the Potency entry is “inactive”.

Take `CCC(C)c1ccc(NC(=S)N2CCCC2)cc1` (stereo not drawn): the Potency was 8.91 µM (active).

Regarding `CCOc1cc(NC(=S)NCCCN(C)C)c(OCC)cc1NC(=O)C1CC1`, the Potency result was “inactive”.

With `Nc1nnnn1CC(=O)N/N=C/c1ccc(-c2cccc(Cl)c2)o1`, the Potency entry is “inactive”.

In the case of `Cc1cccc(C(=O)Nc2ccccc2C(=O)NCc2cccnc2)c1`, the Potency entry is “inactive”.

Consider `CC1(C)Cc2nc3sc4c(SCC(=O)NC(c5ccccc5)c5ccccc5)ncnc4c3cc2CO1`, for which the Potency result is “inactive”.

`CC(CC(=O)O)CC(=O)NNC(=O)c1cccc(Br)c1` (stereo not drawn): the Potency entry is “inactive”.

Take `O=C(CSCc1ccccc1)N1CCc2ccccc21`: the Potency result was “inactive”.

As to `Cc1sc2ncn(CC(=O)NCCCC(=O)N3CCN(c4ccccc4F)CC3)c(=O)c2c1C`, the Potency entry was “inactive”.

`Cc1cccc(NC(=S)NCCN(C2CCCCC2)C2CCCC2)c1`: the Potency is 8.91 µM (active).

Consider `COCCNC(=S)N(Cc1cccnc1)Cc1ccc(OC)c(OC)c1`, for which the Potency entry is “inactive”.

For the compound `COc1cccc(NC(=S)NC(=O)c2c(Cl)c(C)nn2C)c1`, the Potency is 3.55 µM (active).

In the case of `COc1ccc(NS(=O)(=O)c2cc(C(=O)Nc3ccccc3C(=O)O)ccc2C)cc1`, the Potency result is “inactive”.

Take `Cc1cc(C)cc(NC(=O)C2CCCN2S(=O)(=O)c2cccc3cccnc23)c1` (stereo not drawn): the Potency entry was “inactive”.

On to `C=CC(=O)c1ccc2ccccc2c1`, for which the Potency was 0.631 µM (active).

For `CCOC(=O)c1ccc(NC(=O)c2cc(=O)[nH]c3ccccc23)cc1`, the Potency entry is “inactive”.

In the case of `CN(C(=O)CC1C(=O)NCCN1Cc1ccc(F)cc1Cl)C1CCCCC1` (stereo not drawn), the Potency is 11.2 µM (active).

With `COc1cc(-c2c(-c3ccc4c(c3)OCO4)noc2C)ccc1F`, the Potency entry was “inactive”.

On to `COc1ccc(NC(=O)C2C3CCC(O3)C2C(=O)O)cc1OC` (stereo not drawn), for which the Potency entry was “inactive”.

On to `CCC(=O)Nc1ccc(C(=O)Nc2ccc3c(c2)C(=O)N(CC2CCCO2)C3=O)cc1` (stereo not drawn), for which the Potency entry was “inactive”.

Consider `CCC(CC)COC(=O)C1=C(C)NC(=O)NC1c1ccc([N+](=O)[O-])cc1` (stereo not drawn), for which the activity change, negative = inhibition is -0.183% [at 1.91 µM].

As to `COCCN(CCOC)C(=S)Nc1ccccc1Cl`, the Potency result is “inactive”.

In the case of `O=C1NCC(=O)N(Cc2ccccc2)/C1=C/c1ccccc1`, the Potency result was “inactive”.

For `CC(=O)Nc1cccc(NC(=O)c2ccc3c(c2)CCN3S(C)(=O)=O)c1`, the Potency result is “inactive”.

On to `CC(CCc1ccccc1)NC(=O)c1cnc(Cl)c(Cl)c1` (stereo not drawn), for which the Potency entry was “inactive”.

In the case of `COc1ccc(COC(=O)N/N=C(\C)CC(=O)Nc2ccc(Cl)cc2)cc1`, the activity change, negative = inhibition is 5.64% [at 10 µM].

As for `COc1ccc(-c2csc3ncnc(N4CCN(S(=O)(=O)c5ccccc5C#N)CC4)c23)cc1`, the Potency entry was “inactive”.

As to `O=S(=O)(NC1CC1)c1ccc(Cl)cc1`, the activity change, negative = inhibition is 30.8% [at 1.91 µM].

For `C=CCNC(=S)NNC(=O)c1ccc(Br)o1`, the Potency was 2 µM (active).

With `COC(=O)c1cc(S(=O)(=O)NCC2CCN(Cc3ccc(Cl)cc3)CC2)cn1C`, the Potency entry was “inactive”.

On to `O=C(NCCc1ccccc1)c1ccc(OCCOc2ccccc2)cc1`, for which the Potency result is “inactive”.

Turning to `Cc1ccc(S(=O)(=O)N(C)CC(=O)NCCc2c[nH]c3ccccc23)cc1`, the Potency entry is “inactive”.

`O=C(O)c1ccc(Cn2c(=S)[nH]c3cc(Cl)ccc3c2=O)cc1`: the Potency result was “inactive”.

Take `COc1ccc(Nc2cc(C)nc(-n3nc(C)cc3C)n2)cc1`: the Potency was 0.501 µM (active).

Consider `COc1ccc(N)c(OC)c1`, for which the Potency result is “inactive”.

With `COc1cccc(NC(=S)N(Cc2ccc(C)cc2)Cc2ccccn2)c1`, the Potency entry is “inactive”.

As to `CCCSc1nc2sc3c(c2c(=O)n1-c1ccc(OC)cc1)CCN(C)C3`, the Potency result is “inactive”.

As to `O=C(CCN1C(=O)[C@@H]2Cc3ccccc3CN2C1=O)NCCc1ccccc1`, the Potency entry was “inactive”.

For `Cc1ccc(C)c2[nH]c(=O)c(CN(Cc3cccnc3)C(=S)NCc3ccco3)cc12`, the Potency entry is “inactive”.

As to `CC(c1ccccn1)N(CCN(C)C)C(=S)Nc1ccccc1F` (stereo not drawn), the Potency entry is “inactive”.

For `CCCc1nnc(SCC(=O)Nc2ccc(C(=O)OCC)cc2)o1`, the Potency entry was “inactive”.

Turning to `Cn1nccc1NC(=O)Nc1ccc(OC(F)(F)F)cc1`, the Potency entry is “inactive”.

`CCN1C(=NCCc2cccnc2)N[C@@H](c2ccccc2)C(C(=O)OC)=C1C`: the Potency result is “inactive”.

As to `Cc1ccccc1OCC(=O)N(Cc1cccc(F)c1)C1CCS(=O)(=O)C1` (stereo not drawn), the Potency result is “inactive”.

In the case of `Cc1cn([C@H]2CC(F)[C@@H](CO)O2)c(=O)[nH]c1=O` (stereo partly drawn), the Potency entry was “inactive”.

`Brc1ccc(Nc2c3c(nc4ncnn24)CCC3)cc1`: the Potency was 12.6 µM (active).

With `Cc1ccccc1N1CCN(S(=O)(=O)c2ccc3ccccc3c2)CC1`, the Potency entry was “inactive”.

For the compound `Cc1ccc2c(c1)c1ncn(Cc3ccc(F)cc3)c(=O)c1n2C`, the Potency entry was “inactive”.

As for `FC(F)(F)Oc1ccc(NC(=S)NCc2ccccc2)cc1`, the Potency is 7.08 µM (active).

Regarding `CC(C)c1nc2cc(C(=O)NC(C)c3cnn(C)c3)ccc2o1` (stereo not drawn), the Potency entry was “inactive”.

Take `CC(=O)Nc1cccc([N+](=O)[O-])c1`: the Potency result was “inactive”.

In the case of `CCc1ccc(NC(=O)CSc2nc3ccccc3c(=O)n2CCN2CCOCC2)cc1`, the Potency entry is “inactive”.
